# Tb PYK inh: qHTS of Trypanosoma Brucei Inhibitors | TbPYK enzyme, Kinase-Glo Plus ATP luminescence, 45 min | Potency, µM (top dose mostly 76.8 µM), for inactives: top-dose activity, negative = inhibition, usual class: inhibitors | hit rate 0.12% among 410,000 | pyruvate kinase (Trypanosoma brucei), Q57TT1; also: nearly all actives have a fitted effect of over 50% in size
#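 Readout: single end-point luminescence (Kinase-Glo Plus, 10 min). Reaction conditions were TbPYK/substrate plus 130 uM ADP, 45 min at RT, pH 7.2 TEA buffer. No-enzyme wells served as controls, and data were normalized before concentration-response fitting.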
# RE007 growth inh: qHTS Assay for Inhibitors of the HIV-1 protein Vpr; Potency, µM (series often up to 92.2 µM), inactives show at the highest dose activity change, negative = less growth, most hits filed as inhibitors; S. pombe RE007 Vpr strain, BacTiter-Glo ATP luminescence, 24 h; AID 651644, 2012; hit rate 0.21% among 360,000; active = well fitted falling curve with a large enough effect; inconclusive = small, poorly fitted or top-dose-only effect; inactive = no such curve, though single readings can be large or run the other way; also: nearly all actives have a fitted effect of over 50% in size
#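 Fission yeast strain RE007, carrying one chromosomally integrated HIV-1 vpr copy, was seeded at OD 0.01 in PMG+AL medium with 23 nL pinned compound. After 24 h at 30 °C and 99% humidity, viability was read by BacTiter-Glo luminescence.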
# Sm TGR inh: qHTS Assay for the Inhibitors of Schistosoma Mansoni Peroxiredoxins | Schistosoma mansoni thioredoxin glutathione reductase (TGR), Q962Y6 | purified TGR, DTNB reduction, TNB absorbance 405 nm | Potency, µM (doses to about 114 µM), for the others: at the top dose activity change, negative = inhibition, actives largely listed as inhibitors | hit rate 3% among 360,000 | AID 485364, 2010; also: nearly all actives have a fitted effect of over 60% in size
#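 First, TGR (20 nM dispensed) and NADPH were mixed with compound. Second, a 15 min room-temperature incubation followed. Third, further NADPH and then DTNB were added to start the reaction. Finally, TNB absorbance was monitored kinetically.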
# AMA1-RON2 inh: qHTS for Inhibitors of AMA1-RON; Towards Development of Antimalarial Drug Lead: Primary Screen | Plasmodium falciparum AMA1 (3D7) - RON2 peptide interaction | AlphaScreen AMA1-biotinylated RON2 peptide binding | Potency, µM (highest dose often 58.2 µM), inactives show at the top dose activity change, negative = inhibition, hits mostly inhibitors | hit rate 0.2% among 360,000 | AID 720542, 2013;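 also: 0% = vehicle wells and -100% = peptide control; nearly all actives have a fitted effect of over 45% in size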
#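 AMA1 (3D7) with his tag at 25 nM final met compounds first, then biotinylated RON2 peptide at 25 nM; detection used donor plus acceptor beads, 10 µg/mL apiece, read by AlphaScreen after 30 min at room temperature.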
# LmPK inhibitor: qHTS Assay for Inhibitors of Leishmania Mexicana Pyruvate Kinase (LmPK); Q27686; purified LmPK, Kinase-Glo ATP luminescence, 1 h; Potency, µM (titrated, usually from 57.5 µM), inactives show top-dose activity change, negative = inhibition, usual class: inhibitors; hit rate 0.37% among 290,000; AID 1721, 2009
# Target sequence (Q27686 whole entry, looked up): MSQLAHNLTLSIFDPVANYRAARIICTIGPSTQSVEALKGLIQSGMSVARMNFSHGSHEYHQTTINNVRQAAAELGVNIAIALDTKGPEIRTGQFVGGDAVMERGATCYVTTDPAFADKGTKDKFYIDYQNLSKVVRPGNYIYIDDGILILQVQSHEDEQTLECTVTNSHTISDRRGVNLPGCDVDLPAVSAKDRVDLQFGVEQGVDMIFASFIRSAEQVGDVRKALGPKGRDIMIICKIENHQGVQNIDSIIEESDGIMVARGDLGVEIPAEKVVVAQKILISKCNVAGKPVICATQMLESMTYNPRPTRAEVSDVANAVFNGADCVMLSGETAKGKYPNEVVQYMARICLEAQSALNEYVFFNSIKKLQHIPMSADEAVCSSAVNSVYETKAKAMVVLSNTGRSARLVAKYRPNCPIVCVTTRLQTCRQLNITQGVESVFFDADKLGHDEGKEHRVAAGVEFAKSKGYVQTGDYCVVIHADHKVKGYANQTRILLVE
#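 ATP generated from ADP (0.1 mM) and PEP (0.5 mM) by 0.1 nM LmPK over 1 h at room temperature (pH 7.2 imidazole buffer) was detected by coupled luciferase luminescence. Values were normalized to uninhibited and no-enzyme wells.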
# The depositor's hits bear a star; ? = inconclusive; nt = no result given; ! = not confirmed by another sample. A selection: hits, their analogues and other compounds. The true share with any hit is near 3.2%. Unless noted, calls follow the shape of the dose curve; as a rule, active = well fitted curve in the direction sought with a large enough effect; inconclusive = small, poorly fitted or top-dose-only effect, or another doubt; inactive = no such curve, though single readings can be large; an effect the other way counts as inactive or inconclusive. Unless noted, % is scaled to controls: 0 for no effect and ±100 for the full control effect; potency is read from the fitted curve at half-maximal effect.
SMILES,Tb PYK inh,RE007 growth inh,Sm TGR inh,AMA1-RON2 inh,LmPK inhibitor
CC(C)/C=C1\CC/C(=C\c2ccc(N(C)C)cc2)C1=O,-2%,?,-33%,10%,-4%
O=C(CCS(=O)(=O)c1ccccc1)N(Cc1cccnc1)c1nc2ccc(Cl)cc2s1,-1%,nt,1.1µM*,nt,nt
O=C1NC(c2ccccc2)C(C(=O)c2cccs2)C(O)(C(F)(F)F)N1 (stereo not drawn),-8%,4%,32µM*,-6%,6%
Cc1ccc(Cl)cc1N1CCN(S(=O)(=O)c2ccc3c(c2)NC(=O)C(C)C(=O)N3)CC1 (stereo not drawn),0%,2%,79µM*,-9%,2%
CNC(=O)/C=C1\NC(C)(C)Cc2c1ccc1ccccc21,-13%,8%,?,-5%,6%
COc1ccc(OC)c(S(=O)(=O)N2CCC(c3ccncc3)CC2)c1,-1%,nt,-9%,nt,nt
CCN(CC)C(=O)CC(c1ccc(N(C)C)cc1)c1c(OC)cc(OC)c2c(-c3ccccc3)cc(=O)oc12 (stereo not drawn),-14%,-4%,-6%,22µM*,0%
Cc1[nH]n(-c2ccccc2)c(=O)c1C=Nc1ccc2[nH]c(=O)[nH]c2c1,1%,13%,10%,-18%,0%
CCOC(=O)CCCCC(=O)c1[nH]c(=O)[nH]c1C[n+]1ccccc1,nt,nt,6.3µM*,nt,-3%
Oc1ccc(/C=C/c2ccc3ccccc3n2)cc1,?,?,-18%,18%,7.1µM*
COCCn1c(=NC(=O)CCS(=O)(=O)c2ccccc2)sc2cc(F)ccc21,-1%,2%,40µM*,-3%,-1%
C[C@H]1[C@@H](OC(=O)CCC(=O)O)OC2OC3(C)CC[C@H]4[C@H](C)CC[C@@H]1[C@@]24OO3 (stereo partly drawn),3%,nt,nt,nt,nt
CCN(CC)c1ccc(C(=O)NNC(=O)CCl)cc1,-13%,9%,20µM*,51%,-13%
Cc1ccc(C(=O)/C=C/c2cc(Br)cc(Br)c2O)o1,-9%,-12%,1.6µM*,-25%,0%
Cc1ccc(CNC(=O)CCc2c(C)nc3nc(C)nn3c2C)cc1,-9%,nt,-8%,nt,nt
S=c1[nH]nc(Cc2cccc3ccccc23)n1-c1ccccc1,5µM*,11%,-17%,-7%,14µM*
Cc1nc2c(C(=O)NCCC(C)C)cnn2c(C)c1Cc1c(F)cccc1Cl,2%,nt,20%,nt,nt
O=C(O)c1ccc(C2CCCCC2)cn1,1%,18%,3%,13µM*,5%
CC1NC(=O)NC1CCCCCC(=O)NCCc1ccccc1 (stereo not drawn),-3%,13%,32µM*,1.5µM*,8%
CC1=C[C@@H](O)CC(C)(C)[C@@H]1/C=C/C(C)=C/C=C/C(C)=C/C=C/C=C(C)/C=C/C=C(C)/C=C/C1=C(C)C[C@H](O)CC1(C)C,4%,nt,nt,nt,nt
CC1CCN(Cc2c(O)ccc3c2O/C(=C\c2ccco2)C3=O)CC1,-10%,-11%,1µM*,?,5%
CCc1ccc(CN(C)Cc2nc(Cc3ccc(OC)c(OC)c3)no2)nc1,-5%,-14%,32µM*,43%,4%
CCn1c(C)nc2cc(-c3nc4n(n3)Cc3ccccc3-4)ccc21,?,5.6µM*,0%,-3%,16µM*
Cc1cc(C(=O)N/N=C2\CC(=O)c3ccccc32)c(C)n1-c1ccc(F)cc1,-1%,4%,35µM*,86%,-14%
CCCn1c(CCC(=O)Nc2cc(Cl)c(OC)cc2OC)nc2cccnc21,-5%,nt,-3%,nt,nt
SMILES,Tb PYK inh,RE007 growth inh,Sm TGR inh,AMA1-RON2 inh,LmPK inhibitor
CCOC(=O)/C=C/C(=O)Nc1cc(S(=O)(=O)Nc2ccc(OC)cc2)ccc1N1CCOCC1,-13%,-4%,32µM*,3%,nt
COC(=O)c1cccc(Cn2c(Cl)c(/C=N/NC(=O)c3ccccc3Cl)sc2=O)c1,-8%,9%,?,-4%,0%
CC1CCC(NC(=O)C2(C)Cc3ccccc3C(=O)N2Cc2ccccc2Cl)CC1 (stereo not drawn),3%,nt,5%,nt,nt
O=C(NCc1ccc(F)cc1)c1cnc(N2CCOCC2)c2ccccc12,-13%,nt,14%,nt,nt
O=C(CCCN1CCOCC1)c1ccc2c(c1)OCCO2,2%,1%,-22%,-2%,-4%
COc1ccc(OC)c([C@@H]2Nc3ccc(C(=O)O)cc3[C@@H]3C=CC[C@@H]32)c1,-27%,nt,?,nt,nt
CCCCN(C(=O)CCn1c(=O)oc2ccccc21)c1ccccc1,1%,-6%,25µM*!,-4%,2%
COCCCNC(=O)c1ccc([N+](=O)[O-])cc1,-6%,3%,-2%,-4%,-1%
O=c1c2oc3ccccc3c2n(Cc2ccc(Cl)cc2)c(=O)n1Cc1ccco1,-5%,nt,1%,nt,nt
COc1cccc(NC(=O)Cn2c(=O)n(CCC(=O)NCc3ccccc3OC)c(=O)c3ccccc32)c1,-1%,nt,2%,nt,nt
COc1cc(OC)cc(C(=O)NC(=S)Nc2ccc(N3CCCC3)cc2)c1,-8%,-4%,89µM*,-17%,-1%
CC(C)N(c1ccccc1)c1ccc(NC(=O)CCl)cc1,-2%,0%,14µM*,0%,-1%
Cc1cccc2sc(N(Cc3cccnc3)C(=O)c3cccs3)nc12,-6%,nt,2%,nt,nt
CC(=O)c1cccc(CN2CCN(Cc3ccc(C)cc3)C(CCO)C2)c1 (stereo not drawn),-3%,12%,-19%,-4%,2%
COc1ccc(Cl)cc1NC(=O)Cn1cnc2c1c(=O)n(C)c(=O)n2C,19%,nt,9%,nt,nt
O=C(COC(=O)C1=COCCO1)Nc1ncc(C(F)(F)F)cc1Cl,2%,16%,100µM*,4%,-1%
CCc1ccc(NC(=O)CC2C(=O)N(c3cccc(OC)c3)C(=O)N2C2CCCC2)cc1 (stereo not drawn),-4%,nt,-4%,nt,nt
O=C(c1ccc(CS(=O)(=O)c2ccc(Br)cc2)o1)N1CCN(c2ccc(F)cc2)CC1,4%,-7%,0%,-5%,4%
COc1ccc(N2Cc3ccccc3C2=O)cc1,-26%,?,3%,17%,14µM*
O=C(Nc1nc(-c2ccc(Cl)cc2)cs1)C1CCCO1 (stereo not drawn),3%,22µM*,-13%,2%,-1%
COc1cc(/C=C/CN2CCC(Oc3ccc(C(=O)N4CCCC4)cc3)CC2)ccc1O,-1%,-3%,18µM*,-11%,-11%
O=C1CCCc2cc(S(=O)(=O)N3CCCC(C(=O)Nc4ccc(F)c(Cl)c4)C3)ccc2N1 (stereo not drawn),-2%,nt,-2%,nt,nt
Cc1ccc(/C=N/n2c(-c3ccncc3)n[nH]c2=S)cc1,?,0%,3%,99%,5%

# High-throughput results deposited in PubChem by National Center for Advancing Translational Sciences (NCATS).
